# Results from PubChem BioAssay (NCATS).
# Where “and” joins values, the source holds several entries; their conditions need not be identical. Equal entries are not always repeated. Records with an inconclusive call do not appear. Entries that show only a call come without a potency. Unmarked numbers belong to inactive results. Calls of active or inactive are those of the source. Calls come from the whole dose curve; as a rule, active = well fitted curve in the direction sought with a large enough effect; inconclusive = small, poorly fitted or top-dose-only effect, or another doubt; inactive = no such curve, though single readings can be large; an effect the other way counts as inactive or inconclusive.
# What was measured:
# [1] = Viability qHTS for spleen associated tyrosine kinase inhibitor (SYKi) naive MV4-11 cells (AID 1963823); note: nearly all actives have a fitted effect of over 40% in size; note: potency is the fitted concentration of half-maximal effect
# Summary of the method: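 Luminescence from CellTiter-Glo, developed 10 min at room temperature, gave viability of MV4-11 cells never exposed to SYK inhibitor. Cells (500/well) had been incubated with compounds for 72 hr under standard culture conditions.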
# [2] = Viability qHTS for spleen associated tyrosine kinase inhibitor (SYKi) drug resistant MV4-11 cells (AID 1963824); note: nearly all actives have a fitted effect of over 35% in size; note: potency is the fitted concentration of half-maximal effect
# Summary of the method: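 SYK-inhibitor-resistant MV4-11 AML cells were seeded at 500 per well onto compound and cultured 72 hours (37 °C, 5% CO2). CellTiter-Glo was then added, and after 10 min at room temperature, luminescence gave viability.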
# [3] = Cellular viability qHTS for adrenocortical cancer (ACC) cell line NCI-H295R (AID 1963990); note: nearly all actives have a fitted effect of over 60% in size; note: potency is the fitted concentration of half-maximal effect
# Summary of the method: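 IC50 and maximal efficacy derive from four-parameter logistic modelling of titration curves, with reads scaled between DMSO-only wells (0%) and doxorubicin hydrochloride (100% inhibition). Compounds spanned up to 46 uM over 48 h.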
# [4] = Quantitative highthroughput screen to assess conditional lethalithy of NOMO1 cells grown in RPMI1640 with untreated serum (RPMI+s) (AID 1963876); note: nearly all actives have a fitted effect of over 35% in size
# Summary of the method: (§1)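 Each medium arm—HPLM with 10% dialyzed FBS, or RPMI1640 with 5 mM glucose and 10% untreated or dialyzed FBS—was screened against an 11-point, 3-fold compound titration for 48 h at 37 °C, with CellTiter-Glo luminescence as endpoint.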
# [5] = Quantitative highthroughput screen to assess conditional lethalithy of NOMO1 cells grown in RPMI1640 with dialyzed fetal bovine serum (RPMI+ds) (AID 1963877); note: series mostly up to about 46 µM; nearly all actives have a fitted effect of over 30% in size
# Summary of the method: as §1
# [6] = Quantitative highthroughput screen to assess conditional lethalithy of NOMO1 cells grown in Human Plasma-Like Medium with dialyzed fetal bovine serum (HPLM+ds) (AID 1963878); note: nearly all actives have a fitted effect of over 35% in size
# Summary of the method: as §1
# [7] = Quantitative highthroughput screen to assess conditional lethalithy of P12 Ichikawa cells grown in Human Plasma-Like Medium with dialyzed fetal bovine serum (HPLM+ds) (AID 1963879); conditions: Potency: viability; note: series mostly up to about 46 µM; nearly all actives have a fitted effect of over 35% in size
# Summary of the method: as §1
# [8] = Quantitative highthroughput screen to assess conditional lethalithy of P12 Ichikawa cells grown in RPMI1640 with dialyzed fetal bovine serum (RPMI+ds) (AID 1963880); conditions: Potency: P12-Ichikawa viability; note: nearly all actives have a fitted effect of over 35% in size
# Summary of the method: as §1
# [9] = Quantitative highthroughput screen to assess conditional lethalithy of P12 Ichikawa cells grown in RPMI1640 with untreated serum (RPMI+s) (AID 1963881); conditions: Potency: viability
# Summary of the method: as §1
# [10] = Quantitative highthroughput screen to assess conditional lethalithy of SEM cells grown in Human Plasma-Like Medium with dialyzed fetal bovine serum (HPLM+ds) (AID 1963882)
# Summary of the method: as §1
# [11] = Quantitative highthroughput screen to assess conditional lethalithy of SEM cells grown in RPMI1640 with unreated serum (RPMI+s) (AID 1963883); note: nearly all actives have a fitted effect of over 35% in size
# Summary of the method: as §1
# [12] = Quantitative highthroughput screen to assess conditional lethalithy of SEM cells grown in RPMI1640 with dialyzed fetal bovine serum (RPMI+ds) (AID 1963884)
# Summary of the method: as §1
# [13] = Cellular viability qHTS for adrenocortical cancer (ACC) cell line SW-13 (AID 1963989); conditions: SW-13 ACC cells viability, CellTiter-Glo, 48 h; activity (max response): stronger effect = lower value;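 note: cells grown in serum-free medium with ITS supplement; nearly all actives have a fitted effect of over 65% in size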
# Summary of the method: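 Luminescent ATP read-out (CellTiter-Glo, 20 min at room temperature) measured metabolically competent SW-13 cells after 48 h compound treatment. Final concentrations spanned up to 46 uM; bortezomib served as positive control.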
smiles,measurement,setting,value
CN1CCN(c2ccc3nc(-c4c(N)c5c(F)cccc5[nH]c4=O)[nH]c3c2)CC1,Potency,[1],0.0116 µM (active)
same,Potency,[2],16.4 nM (active) and 18.6 nM (active)
same,Potency,[3],17.8 µM (active)
N[C@H](C(=O)O)c1ccc(O)cc1,Potency,[1],inactive
same,Potency,[2],inactive
same,Potency,[3],inactive
C=CC[C@@H]1/C=C(\C)C[C@H](C)C[C@H](OC)[C@H]2O[C@@](O)(C(=O)C(=O)N3CCCC[C@H]3C(=O)O[C@H](/C(C)=C/[C@@H]3CC[C@@H](O)[C@H](OC)C3)[C@H](C)[C@@H](O)CC1=O)[C@H](C)C[C@@H]2OC,Potency,[1],18.6 µM (active)
same,Potency,[2],14.8 µM (active)
same,Potency,[3],inactive
OC(c1cc(C(F)(F)F)nc2c(C(F)(F)F)cccc12)C1CCCCN1 (stereo not drawn),Potency,[1],18.6 µM (active)
same,Potency,[2],9.34 µM (active)
same,Potency,[3],25.1 µM (active)
CC(C)NCCCC1(C(N)=O)c2ccccc2-c2ccccc21,Potency,[1],inactive
same,Potency,[2],inactive
same,Potency,[3],inactive
CC(C)(C)NC(=O)[C@@H]1CN(Cc2cccnc2)CCN1C[C@@H](O)C[C@@H](Cc1ccccc1)C(=O)N[C@H]1c2ccccc2C[C@H]1O,Potency,[1],inactive
same,Potency,[2],inactive
same,Potency,[3],inactive
COC1(c2sc3c(N4CCOCC4)nc(-c4cnc(N)nc4)nc3c2C)COC1,Potency,[1],0.231 µM (active)
same,Potency,[2],0.411 µM (active)
same,Potency,[3],0.501 µM (active)
CCOC(=O)[C@H](CCc1ccccc1)N[C@@H](C)C(=O)N(CC(=O)O)C1Cc2ccccc2C1,Potency,[1],inactive
same,Potency,[2],inactive
same,Potency,[3],inactive
C=CC(=O)Nc1cccc(C)c1Nc1ncc2cc(-c3c(Cl)c(OC)cc(OC)c3Cl)ccc2n1,Potency,[1],1.03 µM (active)
same,Potency,[2],1.46 µM (active)
same,Potency,[3],3.55 µM (active)
O=S(=O)(Nc1ccc(-c2cccnc2)c2cccnc12)c1cccc(C(F)(F)F)c1,Potency,[1],6.61 µM (active)
same,Potency,[2],5.25 µM (active)
same,Potency,[3],3.98 µM (active)
CC(=O)C1CCC2C3CCC4=CC(=O)CCC4(C)C3CCC12C (stereo not drawn),Potency,[1],16.6 µM (active)
same,Potency,[2],9.34 µM (active)
same,Potency,[3],inactive
CCCCC1=NC2(CCCC2)C(=O)N1Cc1ccc(-c2ccccc2-c2nn[nH]n2)cc1,Potency,[1],inactive
same,Potency,[2],inactive
same,Potency,[3],inactive
COC1CCN(C(=O)c2cc(Cc3n[nH]c(=O)c4ccccc34)ccc2F)CC1,Potency,[1],18.6 µM (active)
same,Potency,[2],14.8 µM (active)
same,Potency,[3],inactive
CN1CCCC(CC2c3ccccc3Sc3ccccc32)C1 (stereo not drawn),Potency,[1],18.8 µM (active)
same,Potency,[2],16.8 µM (active)
same,Potency,[3],18.4 µM (active)
CNC(=O)[C@@H](NC(=O)[C@H](CC(C)C)[C@H](O)C(=O)NO)C(C)(C)C,Potency,[1],13.2 µM (active)
same,Potency,[2],10.5 µM (active)
same,Potency,[3],inactive
COc1cc(F)ccc1-c1ncnc(Nc2cccc(CS(C)(=N)=O)c2)n1 (stereo not drawn),Potency,[1],1.16 µM (active)
same,Potency,[2],1.16 µM (active)
same,Potency,[3],7.08 µM (active)
Cn1ncc2cc(-c3cnc(N)c(Cl)c3N3CCC4(CCNC4=O)CC3)ccc21,Potency,[1],2.31 µM (active) and 1.48 µM (active)
same,Potency,[2],2.59 µM (active) and 2.95 µM (active)
same,Potency,[3],inactive
Cc1cc(O)c(C)c(C)c1O,Potency,[1],inactive
same,Potency,[2],inactive
same,Potency,[3],inactive
Cc1ccc(NS(=O)(=O)c2cccc(C#N)c2)c2[nH]cc(C#N)c12,Potency,[1],0.166 µM (active)
same,Potency,[2],0.235 µM (active)
same,Potency,[3],0.112 µM (active)
CNC(=O)Cn1cc(-c2ccc3c(c2)C(F)CC32NC(=O)N(CC(=O)N(Cc3ccc(F)cc3)C(C)C(F)(F)F)C2=O)cn1 (stereo not drawn),Potency,[1],0.0417 µM (active)
same,Potency,[2],0.166 µM (active)
same,Potency,[3],inactive
O=C(O)C(Cc1cc(I)c(O)c(I)c1)c1ccccc1 (stereo not drawn),Potency,[1],inactive
same,Potency,[2],inactive
same,Potency,[3],inactive
COC[C@@H](c1ccc(C(F)(F)F)cc1)N1CCN(C2(C)CCN(C(=O)c3c(C)ncnc3C)CC2)C[C@@H]1C,Potency,[1],inactive
same,Potency,[2],18.6 µM (active)
same,Potency,[3],inactive
c1cc(CN2CCCNCCNCCCNCC2)ccc1CN1CCCNCCNCCCNCC1,Potency,[1],inactive
same,Potency,[4],inactive
same,Potency,[5],inactive
same,Potency,[6],inactive
same,Potency,[7],inactive
same,Potency,[8],inactive
same,Potency,[9],inactive
same,Potency,[10],inactive
same,Potency,[11],inactive
same,Potency,[12],inactive
same,activity (max response),[13],-19.4%
same,Potency,[3],inactive
Cn1c(N2CCCCS2(=O)=O)nc(C(=O)NCc2ccc(F)cc2)c(O)c1=O,Potency,[1],inactive
same,Potency,[4],inactive
same,Potency,[5],inactive
same,Potency,[6],inactive
same,Potency,[7],inactive
same,Potency,[8],inactive
same,Potency,[9],inactive
same,Potency,[10],inactive
same,Potency,[11],inactive
same,Potency,[12],inactive
COc1ccc(C2Sc3ccccc3N(CCN(C)C)C(=O)C2OC(C)=O)cc1 (stereo not drawn),Potency,[1],inactive
same,Potency,[4],inactive
same,Potency,[5],inactive
same,Potency,[6],inactive
same,Potency,[7],inactive
same,Potency,[8],inactive
same,Potency,[9],inactive
same,Potency,[10],inactive
same,Potency,[11],inactive
same,Potency,[12],inactive
